From PubChem BioAssay (NCATS)
Records with an inconclusive call do not appear. A number with no mark means an inactive call. Activity calls are given as the source filed them. The call rests on the fitted dose curve; in most records, active means well fitted curve in the direction sought with a large enough effect in the signal ratio, with a control signal flat (not every such curve was filed as active); inconclusive means small, poorly fitted or top-dose-only effect, or effect the other way, or a change in a side signal; inactive means no such curve, though single readings can be large or run the other way; the % refers to the signal ratio.

Target: Peroxisome proliferator-activated receptor gamma (Homo sapiens) (UniProt P37231)
Sequence (P37231 whole entry, looked up): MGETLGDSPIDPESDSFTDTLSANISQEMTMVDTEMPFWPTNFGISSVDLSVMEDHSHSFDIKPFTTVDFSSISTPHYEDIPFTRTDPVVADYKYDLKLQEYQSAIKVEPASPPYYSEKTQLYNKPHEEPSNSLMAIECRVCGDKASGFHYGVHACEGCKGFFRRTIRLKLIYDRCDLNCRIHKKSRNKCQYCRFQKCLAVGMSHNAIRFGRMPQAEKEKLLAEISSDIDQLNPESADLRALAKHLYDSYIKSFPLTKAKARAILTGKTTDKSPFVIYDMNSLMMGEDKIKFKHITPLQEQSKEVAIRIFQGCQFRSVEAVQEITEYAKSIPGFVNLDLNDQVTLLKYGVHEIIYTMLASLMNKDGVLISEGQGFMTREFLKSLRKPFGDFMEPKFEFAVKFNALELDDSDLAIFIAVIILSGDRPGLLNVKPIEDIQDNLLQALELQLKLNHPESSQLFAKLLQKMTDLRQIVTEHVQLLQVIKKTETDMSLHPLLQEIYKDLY
Experiment: qHTS assay for small molecule agonists of peroxisome proliferator-activated receptor gamma signaling (AID 588536)
Conditions: HEK293 PPARg-UAS-bla, beta-lactamase ratio, 16 h, percent of rosiglitazone response, DMSO as zero; series mostly up to 76.7 µM; activation: at the top concentration
Description: NIH Chemical Genomics Center [NCGC] U.S. Environmental Protection Agency [EPA] National Institutes of Environmental Health Sciences [NIEHS] National Toxicology Program [NTP] NCGC Assay Overview The Peroxisome proliferator-activated receptors (PPARs) are lipid-activated transcription factors of the nuclear receptor superfamily with three distinct subtypes namely PPAR alpha, PPAR delta (also called PPAR beta) and PPAR gamma. All these subtypes heterodimerizes with Retinoid X receptor (RXR) and these heterodimers regulate transcription of various genes. PPAR-gamma (glitazone receptor) agonists have been used in the treatment of type 2 diabetes and dyslipidaemia. It is involved in the regulation of glucose and lipid metabolism. PPAR-gamma activates certain genes like Paraoxonase 1 which is responsible for hydrolyzing organophosphates. PPAR-gamma agonists may also be therapeutically important in the treatment of coronary artery disease, obesity and cancer and atherosclerosis.
NCGC Assay Protocol Summary Using a beta-lactamase reporter-gene under control of Peroxisome Proliferator-Activated-gamma (PPAR-gamma) response element, a cell-based assay [GeneBLAzer PPAR-gamma-UAS-bla assay developed by Invitrogen] was used to measure PPAR-gamma ligands signaling. GeneBLAzer PPAR-gamma-UAS-bla-HEK293 cells were used with assay medium containing 1% charcoal/dextran treated FBS. The assay was performed in clear bottom black Greiner 1536-well plates. Rosiglitazone was used in the screen as the positive control. Library compounds were measured for their ability to stimulate the reporter gene activity. Compounds were screened in a titration series in 1536-well format. The fluorescence intensity (405 nm excitation, 460/530 nm emission) was measured using an EnVision plate reader. Data was normalized relative to Rosiglitazone control (2 uM, 100%), and DMSO only wells (basal, 0%). Concentration-response titration points for each compound were fitted to the Hill equation yielding concentrations of half-maximal stimulation (EC50) and maximal response (efficacy) values. qHTS protocol for PPAR-gamma beta-lactamase assay in agonist mode [Step] [Parameter] [Value] [Description] 1. Reagent; 6 uL; 3000 cells/well 2. Incubation; 37 C for 6 - 6.5 hrs 3. Compounds; 23 nL; 0.59 nM to 92 uM 4. Controls (Rosiglitazone); 23 nL, - One column with dose response, start 19 uM, 1:3 dilutions in duplicates - Final concentrations of 2 uM and 0.5 uM in two columns 5. Incubation; 37 C for 16 hrs 6. Detection reagent; 1 uL of CCF4-dye 7. Incubation; RT for 2 hrs 8. Detection; Fluorescence; Envision plate reader

SMILES | activation [%] | outcome
COc1ccc(/C=C/c2cc(OC)cc(=O)o2)cc1 | 3.44 | –
O=C(O)c1ccc(O)cc1O | – | inactive
CCC(O)OC(O)CC (stereo not given) | – | inactive
Cc1ccccc1C | – | inactive
Nc1ccc(S(=O)(=O)O)cc1 | – | inactive
CC1(C)CC(N=C=O)CC(C)(CN=C=O)C1 (stereo not given) | – | inactive
CN(C)C=O | – | inactive
CCO | -0.201 | –
CCCCCCCCCCCCCC(=O)O | 0.581 | –
C=C(C)C1CC=C(C)C(O)C1 (stereo not given) | 0.841 | –
Cc1cccc([N+](=O)[O-])c1C | – | inactive
COC(=O)CCCCC(=O)OC | – | inactive
COc1ccc2nc(N)sc2c1 | 2.82 | –
Clc1cc(Cl)c(Cl)cc1Cl | – | inactive
C[Si](C)(C)O[Si](C)(C)O[Si](C)(C)C | 1.57 | –
C/C=C\c1ccc(OC)cc1 | -1.91 | –
c1ccccc1 | – | inactive
c1ccc2c(c1)[nH]c1ccccc12 | – | inactive
Cc1c(N=C=O)cccc1N=C=O | – | inactive
Cc1ccc([N+](=O)[O-])cc1N | – | inactive

SMILES | activation [%] | outcome
COCC(=O)O | – | inactive
C=CCOC(=O)c1ccccc1C(=O)OCC=C | – | inactive
C1OCOCO1 | -1.13 | –
Cc1cccc(O)c1 | – | inactive
ClCCCl | – | inactive
CCCCCCCCCCCCCCC1CO1 (stereo not given) | – | inactive
C=CCc1ccc(OC)c(OC)c1 | – | inactive
C=CC(=C)CCC=C(C)C | 3.96 | –
O=S(=O)(O)c1ccccc1 | 5.32 | –
O=C(O)c1ccccc1C(c1ccc(O)cc1)c1ccc(O)cc1 | – | inactive
CC(C)=CCCC(C)CCO (stereo not given) | – | inactive
O=C1CCc2ccccc2O1 | 0.444 | –
O=C(O)CC(C(=O)O)C(CC(=O)O)C(=O)O (stereo not given) | – | inactive
O=C(O)c1ccccc1 | 2.45 | –
CCCN(CCC)C(=O)SCC | -2.54 | –
O=C(/C=C/c1ccc(O)c(O)c1)O[C@@H](C(=O)O)[C@@H](OC(=O)/C=C/c1ccc(O)c(O)c1)C(=O)O | -1.72 | –
CC1=C2[C@H](/C=C(\C)C(=O)O)CC[C@@H](C)[C@H]2CC1 | -0.32 | –
CN(C)CCCCCCN(C)C | -3.14 | –
O=C(Nc1ccccc1)c1ccccc1O | -13.6 | –
O=NO | – | inactive
